We go through 40 compounds from PubChem BioAssay (NCI).

Molecules are shown by their SMILES. Several values for one entry are separate records, joined by “and”; a condition that tells them apart may be missing. Equal entries are not always repeated. About 83,000 compounds went through this panel and 20% of them were active in at least one assay; those are over-represented in the sample as a whole.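 For each line, cells grew in 96-well plates with the test compound present at a single concentration for 48 hours.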 Activity calls are given as the source filed them.

In this assay the test system is LOX IMVI melanoma. Put plainly: NCI-60 one-dose screen, 48 h (100 = growth as untreated, 0 = no growth, -100 = all killed). The settings on record: 10 µM unless noted. The protocol: Growth inhibition of the LOX IMVI human tumor cell line is measured as a screen for anti-cancer activity. Cells are grown in 96 well plates and exposed to the test compound for 48 hours. Compounds are tested at a single concentration, which is 10^-5 M for most compounds. The reported endpoint is percent growth (GI% or GIPRCNT), where numbers from 0 - 100% represent growth inhibition, and numbers from -100% - 0 represent cell death. For example, a value of 40 represents 60% growth inhibition. A value of 0 means no net growth occurred over the course of the experiment. A value of -40 indicates 40% of cells at the beginning of the experiment died by the end of the experiment. A value of -100 means all cells are dead at the end of the experiment.
NCI-60 Human Tumor Cell Lines Screen was performed using the standard one-dose NCI protocol, which is described in more detail at https://dtp.cancer.gov/discovery_development/nci-60/default.htm.
Compounds with GIPRCNT values below 10 were considered active. Activity score was based on GIPRCNT using the following formula: […]
Score is 0 for GIPRCNT values of 100 or above, 50 for GIPRCNT values of 0, and 100 for GIPRCNT values of -100.
In the case of `CC(C)(C)c1cc(NC(=O)Nc2ccc(-c3cn4c(n3)sc3cc(OCCN5CCOCC5)ccc34)cc2)no1`, the growth is 0.319% (active) and 23.4% (inactive). In the case of `Cc1nc2sc(C(=O)Nc3cccc4ncccc34)c(N)c2cc1C(C)O` (stereo not given) it was 73.8% (inactive); in that of `Brc1ccc(/C=C(/C2=NCCN2)n2ccc3ccccc32)cc1`, 50.5% (inactive); in that of `CC(C)(C)CC(N)=O`, 98.1% (inactive). Take `CCOC(=O)CC1CSC(c2cccc(Cl)c2)=N1` (stereo not given): the growth is 95.7% (inactive). Turning to `COc1ccc(C(=O)c2ccc(OC)c(OC)c2OC)cc1`, the growth is 34.3% (inactive) and 39.8% (inactive). For the compound `COc1ccc(CN2CCc3c(Cl)nc(N)nc3C2=O)c(OC)c1`, the growth is -29.7% [100 µM] (active). Regarding `Cn1cc(-c2csc(-c3cn(CCOC(N)=O)c4ccccc34)n2)c2cccnc21`, the growth is 79% (inactive).

On to `O=C1c2cc3c(cc2-c2c1c1ccc(Cl)cc1c(=O)n2CCCn1ccnc1)OCO3`, for which the growth is -76.8% (active). As to `CN1CCN(Cc2ccc(NC(=O)c3cccc(C#Cc4c(N)ncc5ccc(F)cc45)c3)cc2C(F)(F)F)CC1`, the growth was -97.9% (active).

Turning to `CCCCn1c(C(=O)c2c[nH]c3ccccc23)n[nH]c1=S`, the growth was 96.4% (inactive).

Consider `Cn1cc(-c2nonc2-c2cn(C)c3ccc(Br)cc23)c2ccccc21`, for which the growth was 31.2% (inactive).

Regarding `C=C(C)[C@@H]1CC[C@]2(C(=O)N3CCN(C)CC3)CC[C@]3(C)[C@H](CC[C@@H]4[C@@]5(C)CC(CCCNC(C)=O)(CCCNC(C)=O)[C@H](OC(C)=O)C(C)(C)[C@@H]5CC[C@]43C)[C@@H]12`, the growth was 97.8% (inactive). For `C/C(=C(\c1ccc(OCCN2CCOCC2)cc1)c1ccc(OC(=O)C2CCCCC2)cc1)c1ccc(Cl)cc1`, the growth is 102% (inactive). `C=C(CNCCO)[C@@H]1CC[C@]2(CO)CC[C@]3(C)[C@H](CC[C@@H]4[C@@]5(C)CCC(NCCc6ccc(O)cc6)C(C)(C)[C@@H]5CC[C@]43C)[C@@H]12` (stereo not given in full): the growth is -89.8% (active).

On to `COc1cc(OC)cc(-c2ccc(-c3ccc(C(=N)N)cn3)s2)c1`, for which the growth is 14% (inactive).

For `O=C(N=Nc1c(O)[nH]c2ccccc12)Nc1ccc(Br)cc1`, the growth was 78% (inactive). In the case of `CN1CCN(c2ccc(Nc3ncc(C(N)=O)c(NCCCNC(=O)C4CCC4)n3)cc2)CC1`, the growth was 64.8% (inactive). The result for `N=C1/C(=C2\NC3C=CC=CC3S2)C(c2ccc(Cl)cc2)C2C(=O)N(c3ccccc3)C(=S)N12` (stereo not given) reads 98.2% (inactive). Take `COc1ccc2nc3cc(Cl)ccc3c(NCCCNCCC(C)O)c2c1` (stereo not given): the growth was -68% (active).

For `CC(C)=CCc1cc(O)c(O)c2oc3cc(O)cc(O)c3c(=O)c12`, the growth is 32.6% (inactive). As for `O=C(NNC(=S)Nc1ccccc1)c1ccncc1`, the growth is 101% (inactive).

For `COc1ccc(-c2cc3cnc4ccccc4c3oc2=O)cc1`, the growth is 97.6% (inactive). The result for `CCCCC(NC(=O)CN1C(=O)/C(=C/C(C)=C/c2ccccc2)SC1=S)C(=O)O` (stereo not given) reads 94.7% (inactive); that for `COC(=O)/C=C1/SC(N2N=C(c3cccs3)CC2c2ccc(F)cc2)=NC1=O` (stereo not given), -46.5% (active); that for `CC1=CC(C)(C)NC(=S)N1c1ccc(Cl)cc1`, 95.2% (inactive) and 97.7% (inactive).

In the case of `O=C(N/N=C/c1ccc(O)cc1O)c1cccc(Nc2ccnc(C(F)(F)F)c2)c1`, the growth was 13.7% (inactive). Take `CC/C(=C(/c1ccc(Cl)cc1)c1ccc(OCCN2CCOCC2)cc1)c1ccccc1`: the growth was 108% (inactive). For `CCn1cc(C(=O)NN=C2CCCC2)c(=O)c2ccc(C)nc21`, the growth is 98.1% (inactive). The result for `Nc1nc(CSc2n[nH]c(N)n2)nc(Nc2ccccc2)n1` reads 98.3% (inactive); that for `O=C(O)c1ccccc1Cc1ccc(F)c2ccccc12`, 100% (inactive) and 98.9% (inactive); that for `O=C1c2cccc3cccc(c23)C(=O)N1N1C(=O)c2cccc3c(N4CCNCC4)ccc(c23)C1=O`, 86.5% (inactive). The result for `COc1cc2nc3cc([N+](=O)[O-])ccc3c(NCCNCC(C)(C)O)c2cc1OC` reads -40.9% (active); that for `C=C(CN1CC=CCC1)[C@@H]1CC[C@]2(COC(C)=O)CC[C@]3(C)[C@H](CC[C@@H]4[C@@]5(C)CC[C@H](O)C(C)(C)[C@@H]5CC[C@]43C)[C@@H]12`, 100% (inactive). For `O=C1C=C(Nc2ccccc2)c2ncccc2C1=O`, the growth was -77.7% (active). On to `CC1=C2[C@@H](CC1)[C@]1(C)O[C@@](C3CC3)(C[C@H]1OC(=O)CO)[C@H]2OC(=O)/C=C/c1ccccc1`, for which the growth was 84% (inactive). In the case of `Clc1ccc(CNc2ccc3nc(CCC4CCCCC4)[nH]c3c2)cc1` it was 72% (inactive); in that of `CC(=O)Nc1c(I)c(NC(C)=O)c(I)c(C(=O)O)c1I`, 95.8% (inactive) and 111% (inactive); in that of `COC1=CC(c2ccc[nH]2)=N/C1=C\c1[nH]c(C)c(C(=O)Oc2ccccc2)c1C`, -86.1% (active). Regarding `Cc1ccc(-c2nc(SCC(=O)c3ccc(C#N)cc3)[nH]c(=O)c2C#N)cc1`, the growth is 92.9% (inactive).
